Source: paper PMC4336329 (PLoS ONE, 2015)
Out of some 310,000 compounds screened, about 2,200 (0.71%) showed an effect of 50% or more. The effect is printed as a negative number. This is one part of a sample in which strong results are shown more often than they occur.

molecular target: human ether-à-go-go-related gene (hERG) potassium channel (human, UniProt Q12809); test: primary screen, population patch clamp on CHO cells stably expressing hERG; higher = less effect of the substance
Sequence (Q12809 whole entry, looked up): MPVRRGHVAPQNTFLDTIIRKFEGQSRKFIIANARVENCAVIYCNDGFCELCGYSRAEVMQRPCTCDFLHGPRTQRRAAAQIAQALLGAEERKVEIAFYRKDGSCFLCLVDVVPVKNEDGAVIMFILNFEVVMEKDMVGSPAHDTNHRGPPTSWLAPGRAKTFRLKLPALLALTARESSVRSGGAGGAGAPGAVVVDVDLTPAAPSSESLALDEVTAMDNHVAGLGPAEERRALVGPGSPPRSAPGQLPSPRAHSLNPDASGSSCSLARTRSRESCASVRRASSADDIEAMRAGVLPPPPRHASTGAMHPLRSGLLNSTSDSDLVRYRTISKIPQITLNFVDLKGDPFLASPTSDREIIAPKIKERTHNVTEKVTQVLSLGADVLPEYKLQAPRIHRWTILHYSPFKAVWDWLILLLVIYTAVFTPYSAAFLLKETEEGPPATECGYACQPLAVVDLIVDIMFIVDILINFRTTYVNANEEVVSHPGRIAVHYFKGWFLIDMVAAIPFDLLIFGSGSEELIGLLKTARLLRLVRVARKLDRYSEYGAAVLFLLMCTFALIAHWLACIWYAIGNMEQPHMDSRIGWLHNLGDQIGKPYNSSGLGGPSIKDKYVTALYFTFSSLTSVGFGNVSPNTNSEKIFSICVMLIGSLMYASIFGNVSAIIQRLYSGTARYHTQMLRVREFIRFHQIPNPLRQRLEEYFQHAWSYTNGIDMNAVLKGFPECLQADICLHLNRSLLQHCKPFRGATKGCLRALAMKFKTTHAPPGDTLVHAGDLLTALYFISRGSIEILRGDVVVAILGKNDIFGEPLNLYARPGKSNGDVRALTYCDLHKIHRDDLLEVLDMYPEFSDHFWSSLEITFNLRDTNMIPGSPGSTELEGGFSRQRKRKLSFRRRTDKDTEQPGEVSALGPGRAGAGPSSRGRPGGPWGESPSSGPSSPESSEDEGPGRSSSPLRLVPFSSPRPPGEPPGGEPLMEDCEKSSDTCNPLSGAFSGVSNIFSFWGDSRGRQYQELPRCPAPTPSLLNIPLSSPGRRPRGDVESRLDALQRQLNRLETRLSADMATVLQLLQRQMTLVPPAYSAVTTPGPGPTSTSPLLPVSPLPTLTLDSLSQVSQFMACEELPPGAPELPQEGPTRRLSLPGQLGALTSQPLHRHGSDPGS

SMILES | hERG current change (%, negative = inhibition) at 1uM [%]
O=C(NNC(=O)c1ccccc1[N+](=O)[O-])c1csc(N2CCOCC2)n1 | 0.109
CCCn1c(SCc2ccccn2)nc2c1c(=O)n(C)c(=O)n2C | 16.5
CCOC(=O)C1CCCN(c2c(N3CCN(c4cccc(Cl)c4)CC3)c(=O)c2=O)C1 (stereo not drawn) | -54.1
Cc1cc(OCC(=O)N2CCC(C(=O)O)(c3ccccc3)CC2)c2c(C)c(C)c(=O)oc2c1 | 4.94
COc1cccc(C2=NOC(C(=O)N3CCN(C(=O)c4ccco4)CC3)C2)c1 (stereo not drawn) | -16.3
O=C(NCc1ccccc1)C(=O)NCC1OCCN1C(=O)c1cccs1 (stereo not drawn) | -54.6
Cn1c(SCc2ccc(C#N)cc2)nnc1-c1ccncc1 | 6.61
Cc1ccc(C(=O)ON=C2CCN(c3ccc([N+](=O)[O-])cc3)CC2)cc1 | -21.2
COc1ccc(C2C(C(=O)NCc3ccccc3)=C(C)Nc3ncnn32)cc1OC (stereo not drawn) | 13.9
CCN(CC(=O)NCCc1ccc(F)cc1)Cc1nc2ccccc2c(=O)[nH]1 | 1.66
O=C(CCC(=O)N1CCOc2ccc(Cl)cc21)NCCCN1CCOCC1 | 12.5
CCOC(=O)C1=C(C)OC(N)=C(C#N)C1c1ccc(C)o1 (stereo not drawn) | 7.95
C/C(=N/NC(=O)Cc1ccccc1)c1ccc(C)s1 | 11.5
COc1ccccc1OCCCC(=O)NC(C)c1ccccc1 (stereo not drawn) | 8
O=C(Cc1ccc([N+](=O)[O-])cc1)Nc1ccc2c(c1)CCC2 | 10.4
COc1ccc(-[n+]2c(-c3ccccc3)cc(-c3ccccc3)cc2-c2ccccc2)cc1.[O-][Cl+3]([O-])([O-])[O-] | -29.2
COc1ccc(C)cc1NC(=O)COC(=O)C1CCN(C(=O)c2ccc(Cl)cc2)CC1 | -57.7
O=C(c1ccccc1)c1ccc(OCC(O)CN2CCN(S(=O)(=O)N3CCCCC3)CC2)cc1 (stereo not drawn) | -12.6
COc1ccc(/C=N/NC(=O)c2cccc(Br)c2)cc1CN1CCOCC1 | -38.5
CCOC(=O)C1CCN(c2c(N3CCN(Cc4ccccc4)CC3)c(=O)c2=O)CC1 | -66.6
Cc1cc(-c2ccccc2)nc2cc(C(=O)N(Cc3ccccc3)Cc3ccccc3)nn12 | -3.92
O=C(c1cc(F)ccc1F)N1CCC(N2CCC(C(=O)N3CCCC3)CC2)CC1 | 16.9
O=C(/C=C/c1ccccc1O)c1ccc(Cl)cc1 | 9.95

SMILES | hERG current change (%, negative = inhibition) at 1uM [%]
CCOC(=O)C1(CCCc2ccccc2)CCN(C(=O)C2CCCO2)CC1 (stereo not drawn) | 5.58
O=C(NC(=S)Nc1cccc2c(O)cccc12)c1cccc(Br)c1 | 8.92
CC(=O)Nc1cccc(NC(=O)CSc2ncc(C(=O)Nc3ccc(F)cc3)c(=O)n2C)c1 | -3.89
CCOc1ccc(-c2cc(C)[n+](CCN(CC)CC)c(-c3ccc(OCC)cc3)c2)cc1.[O-][Cl+3]([O-])([O-])[O-] | -19.3
Cc1sc2nc(CSc3ccccc3)nc(NCCN(C)C)c2c1C | -50.1
CSc1ccc(C(=O)C2CCCN(Cc3cccnc3)C2)cc1 (stereo not drawn) | -4.37
COCCCN=Cc1c(-c2ccccc2)[nH]n(-c2nc3ccccc3s2)c1=O | -55.9
O=[N+]([O-])c1ccccc1/C=C/C=N/N1CCCCC1 | 13
CC(=O)N1CCN(c2ccccc2NC(=O)c2ccc(-c3cccc([N+](=O)[O-])c3)o2)CC1 | -81.6
CCN(C(=O)COC(=O)CNC(=O)c1ccc(F)cc1)C1CCS(=O)(=O)C1 (stereo not drawn) | 9.62
Cc1ccc(OCCN2CCCC2)cc1.O=C(O)C(=O)O | 7.22
COc1ccc(-c2coc3c(C)c4oc(=O)c(CCC(=O)O)c(C)c4cc23)cc1 | 6.19
CCCn1c2ccccc2c2cnn(CC(=O)N3CCN(C4CCCCC4)CC3)c(=O)c21 | -68.5
CCOc1ccc(S(=O)(=O)n2nc(C)cc2C)cc1 | 13.8
COc1cc2c(cc1OC)C(COc1ccccc1OC)N(C(=O)C(C)(C)C)CC2 (stereo not drawn) | 5.43
OCCCC1CCCCN1Cc1nc(Cc2ccccc2Cl)no1 (stereo not drawn) | -65.5
CC(NCC(=O)Nc1ccccc1C(=O)NC1CC1)c1ccc(F)cc1F (stereo not drawn) | 1.42
CN(C)C(=O)CSc1nc2ccccc2n1Cc1ccccc1 | 4.73
CCOc1ccc(C(=O)Nc2ccccc2N2CCN(C(=O)c3ccccc3)CC2)cc1[N+](=O)[O-] | -84
O=C(CNCc1cccc2ccccc12)Nc1ccccc1[N+](=O)[O-] | 1.68
O=P1(Nn2cnnc2)C=C(c2ccccc2)OC(c2ccccc2)=C1 | -9.39
OC(COc1ccccc1)CN1CCCC1 (stereo not drawn) | 9.18
